This is an account of results in PubChem BioAssay (NCATS).

SMILES strings stand for the structures. Records with an inconclusive call do not appear. Entries that show only a call come without a potency. Active and inactive are the calls of the source. The call rests on the fitted dose curve; in most records, active means well fitted cell-killing curve with a large enough effect; inconclusive means small, poorly fitted or top-dose-only effect; inactive means flat fitted curve, though single readings scatter.
Potency means the concentration at half of the fitted maximal effect.

The test in a line: qHTS assay to identify small molecule inhibitors of chordoma cells - UCH-2 (AID 1259356). To be noted: UCH-2 chordoma viability, CellTiter-Glo ATP luminescence, 48 h; series mostly up to 46.1 µM. From the text: NIH Chemical Genomics Center [NCGC]
Chordoma is a rare and slow growing tumor that can occur anywhere along the spine, from the base of the skull to the tailbone. Current treatment options for chordoma is surgery and radiation therapy for those who are not candidates for surgery. But chordomas tend to return in the same location or surrounding areas of the original tumor after surgery and/or radiation. Chemotherapy can slow down the progression of the tumor. As chordoma is slow growing, the general cytotoxic agents that kill fast growing cells are ineffective, and some patients have been reported to respond to molecularly targeted drugs.
NCATS Pharmaceutical Collection (NPC) containing approximately 3000 clinically approved and investigational drugs were used to screen at 15 concentrations in a chordoma cell lines, UCH-2, to identify small molecule compounds that can inhibit chordoma cell growth.
NCGC Assay Protocol Summary:
Human chordoma cell line UCH-2 was dispensed at 800 per well in 4uL of culture medium into white solid bottom 1536-well plates (Corning Life Sciences, Corning, NY) using a Multidrop Combi (Thermo Scientific, Waltham, MA) dispenser. The assay plates were incubated at 37 C and 5% CO2 for an overnight, and then 23nL of compounds dissolved in DMSO and positive control were transferred using a Pintool station (Wako, San Diego, CA). Compound treatment was followed by the addition of 1uL of the combination compounds (1uM Auranofin, 500nM each of Camptothecin, Doxorubicin, Rubitecan, and Topotecan) and assay medium to each well of the assay plates using Flying Reagent Dispenser (FRD, Aurora Discovery, San Diego, CA). The assay plates were incubated at 37 C and 5% CO2 for 48hr. Then 5uL of CellTiter-Glo reagent (Promega Corporation, Madison, WI) was added to each well of the assay plates using FRD. After 30min incubation at room temperature, the luminescence signal was quantified using a ViewLux plate reader (PerkinElmer, Shelton, CT).
On the technique in general: qHTS replaces the single test concentration by a dilution series.
For `COC(=O)c1cncn1C(C)c1ccccc1` (configuration not stated), the Potency result was “inactive”.

Take `CCCCCCCCCC(CC)c1ccc(S(=O)(=O)O)cc1` (configuration not stated): the Potency entry was “inactive”. As for `CC(C)NC(C)Cc1ccc(I)cc1` (configuration not stated), the entry is “inactive”; as for `NC(=O)CN1CC(O)CC1=O` (configuration not stated), “inactive”; as for `CCCCCCCCCCCCCCCC[N+](C)(C)C`, “inactive”. As for `C1CCC(NC2CCCCC2)CC1`, the entry is “inactive”; as for `O=C(O)COc1ccccc1`, “inactive”; as for `CN(C)[C@@H]1C(=O)C(C(N)=O)=C(O)[C@@]2(O)C(=O)C3=C(O)c4c(O)cccc4[C@@](C)(O)[C@H]3[C@H](O)[C@@H]12`, “inactive”. The result for `CC[N+]1(CCOC(=O)C(O)(c2ccccc2)c2ccccc2)CCCCC1` reads “inactive”; that for `CC(Cc1ccc(O)cc1)NCC(O)c1cc(O)cc(O)c1` (configuration not stated), “inactive”; that for `NC1=NC(=O)N2CC12` (configuration not stated), “inactive”. For the compound `C[C@]12N[C@H](Cc3ccccc31)c1ccccc12`, the Potency entry is “inactive”. As for `Cc1ccc(Cl)c(O)c1`, the Potency entry is “inactive”. As for `C[C@]12CCC(=O)C(O)=C1CC[C@@H]1[C@H]3CCC(=O)[C@@]3(C)CC[C@@H]12`, the entry is “inactive”; as for `CN[C@@H]1C[C@@H](c2ccc(Cl)c(Cl)c2)c2ccccc21`, “inactive”. The result for `CCCN1CCC[C@H](c2cccc(O)c2)C1` reads “inactive”.

In the case of `COC(C)(C)CCCC(C)C/C=C/C(C)=C/C(=O)OC(C)C` (configuration not stated), the Potency entry is “inactive”. As for `O=[N+]([O-])c1ccc([As](=O)(O)O)cc1`, the entry is “inactive”; as for `CN[C@@H](C)[C@H](O)c1ccccc1`, “inactive”. On to `CCCCc1ccc(C(=O)O)nc1`, for which the Potency entry is “inactive”. For the compound `c1ccc(C2(c3ccccc3)CC2C2=NCCN2)cc1` (configuration not stated), the Potency result is “inactive”. The result for `CC(=O)[O][Hg][c]1ccccc1` reads 2590 nM (active); that for `O=C1C(I)=CC(=C(c2cc(I)c(O)c(I)c2)c2ccccc2C(=O)O)C=C1I`, “inactive”.

Consider `C[N+](C)(C)CC(=O)O`, for which the Potency entry is “inactive”. For `O=[N+]([O-])/N=C1\NCCN1Cc1ccc(Cl)nc1`, the Potency entry is “inactive”. The result for `Cc1cc(O)ccc1Cl` reads “inactive”; that for `O=C(O)C(Cl)Cl`, “inactive”.
